In PubChem BioAssay AID568 (Sanford-Burnham Center for Chemical Genomics, 2006):
The whole screen tested about 83,000 compounds, of which fewer than 10 were called active. The rule behind the calls is not given here. The list is a sample of the results. Potency and affinity values are given separately.

The compounds below were run against Heat shock cognate 71 kDa protein (Homo sapiens) (UniProt P11142) (assay: small molecules displacing fluorescent ligand from Hsc70 – biochemical, fluorescence polarization, primary screen (AID 568)). Conditions: mP, at 20 µM, hits give high values.
Sequence of Heat shock cognate 71 kDa protein (Homo sapiens) (P11142 whole entry, looked up): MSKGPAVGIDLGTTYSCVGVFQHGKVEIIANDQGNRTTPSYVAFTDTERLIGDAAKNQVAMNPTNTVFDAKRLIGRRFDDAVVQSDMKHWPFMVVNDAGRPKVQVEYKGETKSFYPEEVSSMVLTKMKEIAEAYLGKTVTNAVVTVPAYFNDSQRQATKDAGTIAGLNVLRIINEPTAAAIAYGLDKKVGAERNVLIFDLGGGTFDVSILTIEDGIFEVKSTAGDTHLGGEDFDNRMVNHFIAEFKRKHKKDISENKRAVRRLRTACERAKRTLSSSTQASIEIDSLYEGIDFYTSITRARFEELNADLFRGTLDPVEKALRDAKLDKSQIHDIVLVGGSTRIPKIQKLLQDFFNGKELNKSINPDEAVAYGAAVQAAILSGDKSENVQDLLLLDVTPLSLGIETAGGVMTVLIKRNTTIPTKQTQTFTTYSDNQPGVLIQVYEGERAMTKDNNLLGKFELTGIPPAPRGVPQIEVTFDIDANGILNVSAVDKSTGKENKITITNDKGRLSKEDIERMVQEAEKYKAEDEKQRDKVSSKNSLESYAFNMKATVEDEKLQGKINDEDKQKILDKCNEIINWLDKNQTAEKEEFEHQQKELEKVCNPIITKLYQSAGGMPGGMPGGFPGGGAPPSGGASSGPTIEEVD
Sequence of Heat shock cognate 71 kDa protein (Homo sapiens) (P11142 whole entry, looked up): as above

displacement, inactive:
COc1ccc(S(=O)(=O)NCC2CCC(C(=O)N3CCC4(CC3)OCCO4)CC2)cc1 (stereo not drawn) -1.2%
CC1CCN(c2nc(-c3ccccc3)c(C#N)c(=O)[nH]2)CC1 -1.1%
C=CCn1c(O)c(C(CC)=Nc2ccccc2NC(=O)CC)c(=O)[nH]c1=O 0%
NC(=O)CSc1nnc(CCc2nc3ccccc3[nH]2)n1-c1ccccc1 -0.4%
COC(=O)c1ccc(Nc2nc(C)cc(=O)[nH]2)cc1 -5.8%
Cc1occc1C(=O)Nc1cc(C(C)(C)C)on1 -3.1%
CCn1c(=O)n(CC)c2cc(S(=O)(=O)Nc3ccccc3C)c(C)cc21 0.5%
CCOC(=O)N1CCN(C(=O)c2ccc(N3C(=O)c4ccccc4C3=O)cc2)CC1 -0.7%
O=C1OCC(Cn2c3ccccc3c3ccccc32)O1 (stereo not drawn) 4.8%
O=C(CN1C(=O)c2cccc3cccc1c23)N1CCN(Cc2ccc3c(c2)OCO3)CC1 -5.5%
CC(C)C(=O)Nc1cc(=O)[nH]c2ncnn12 -7.6%
CCN1C(=O)Cc2cc(S(=O)(=O)N3CCOCC3)ccc21 7%
N#Cc1cn(CC(=O)N2CCCC2)c2ccccc12 -2.4%
Clc1ccc(OCCn2cnc3ccccc32)c(Cl)c1 -4%
CCC(CC)C(=O)NCc1ccccc1Cl 0.3%
Cc1ccc(S(=O)(=O)/N=C2/C=C(C3C(=O)CC(C)(C)CC3=O)C(=O)c3ccccc32)cc1 4%
Cc1ccc(C(=O)COc2nc(C)cc(C)c2C#N)cc1 3.2%
Cc1cc(=O)n2nc(N3CCCC(C(=O)NCCCN4CCc5ccccc5C4)C3)sc2n1 (stereo not drawn) 3%
CC(C)OC(=O)C1CC=CCC1C(=O)Nc1ccc(Cl)cc1 (stereo not drawn) 0.4%
CCc1nnc(NC(=O)CSc2nnnn2C)s1 -1.1%
CC(C)CCNC(=O)c1ccc2c(c1)ncn2C1CCCCC1 0.7%
Oc1ccccc1CNCCCNCc1ccccc1O -1.3%
COc1ccccc1N1C(=O)CC(Sc2nc(C)cc(C)n2)C1=O (stereo not drawn) 0.9%
COC(=O)c1ccc(NC(=O)CCN2CCN(CCC(=O)Nc3ccc(C(=O)OC)cc3)CC2)cc1 2.6%
Cc1cc(C)c2c(N)c(S(=O)(=O)Cc3ccccc3)sc2n1 3.8%
O=C(O)CCN1C(=O)C2CCCCC2C1=O (stereo not drawn) -0.4%
Cc1ccc(OCC2Cn3c(nc4c3c(=O)n(C)c(=O)n4C)O2)cc1 (stereo not drawn) 1.1%
COc1ccc(OC)c(-n2nnnc2SCC(=O)O)c1 4.6%
CCC(=O)N(Cc1cc2ccccc2[nH]c1=O)C(C)C 7%
Cc1ccc2c(c1)NCC(C(=O)NCc1ccccc1)O2 (stereo not drawn) 1.6%
CCc1cccc(NS(=O)(=O)c2ccc3c(c2)oc(=O)n3C)c1 1.5%
CC1(c2ccc(OC(F)F)cc2)NC(=O)N(CC(=O)Nc2ccc3c(c2)OCO3)C1=O (stereo not drawn) -2.6%
Cc1cccc(C)c1NC(=O)NC1(C(=O)NCCCN2CCOCC2)CCCCC1 -2.5%
Cc1noc(C)c1COC(=O)CCCc1nc2ccccc2s1 0.6%
COc1ccc(C(=O)Nc2ccc3oc(-c4cccc(F)c4)nc3c2)cc1OC 2.4%
Cc1ccc(/C=N/NC(=O)CC2N=C(Cc3ccccc3)NNC2=O)cc1 (stereo not drawn) -1.6%
CN1C(=S)SC(/[N+]([O-])=C\c2ccco2)C1(C)C (stereo not drawn) -8.3%
CCOC(=O)c1sc(NC(=O)C2CCCO2)c(C(=O)OC)c1C (stereo not drawn) 2.1%
Cc1ccc(-c2cc3nc(C)cc(NCc4ccco4)n3n2)cc1 -12.6%
CCOC(=O)N1CCC(N2C(=O)c3ccccc3C2Nc2ccc(Cl)cn2)CC1 (stereo not drawn) 0%
CCC(=O)N1CCc2cc(Br)cc(S(=O)(=O)NCC3CCCO3)c21 (stereo not drawn) 5.2%
COc1ccc(-c2nnc3sc(CCN4C(=O)c5ccccc5C4=O)nn23)cc1 -0.6%
O=C(N1CCN(c2ccccc2)CC1)C(F)(F)C(F)(F)F 8.8%
CCOC(=O)CCSCC(=O)Nc1cc(C)on1 4.3%
Cc1ccc(NCc2nnc(SCC(=O)OC3CCCCC3)o2)c(C)c1 -6.7%
CCN1CCN(C(=O)c2sc3nc(C)nc(N4CCC(C)CC4)c3c2C)CC1 -3.6%
CN(c1ccccc1)C(c1ccc(F)cc1)c1nnnn1C1CCCC1 (stereo not drawn) -4.6%
CCOC(=O)c1ccc(COC(=O)CNC(=O)CNC(=O)c2ccc(OC)cc2)o1 -3.7%
CC(C)C(c1nnnn1Cc1ccc(F)cc1)N1CCSCC1 (stereo not drawn) -2.2%
COc1ccc(CCN2CNc3c(c(=O)n(C)c(=O)n3C)C2)cc1 0.1%
O=C(CSc1nnc(-c2ccncc2)n1CC1CCCO1)NCc1ccccc1 (stereo not drawn) -0.2%
O=C(Nc1ccc(N2CCOCC2)cc1)c1cccc(S(=O)(=O)N2CCC(Cc3ccccc3)CC2)c1 -1.4%
Cc1ccc(OCC(=O)Nc2cc(-c3nn4c(C)nnc4s3)ccc2C)cc1 4.5%
Clc1ccc(/C=N/c2c(-c3ccco3)nc3ccccn23)cc1 3.7%
CC(NC(=O)c1ccc(CS(=O)(=O)c2cccc(C(F)(F)F)c2)o1)c1ccc2c(c1)OCCO2 (stereo not drawn) -1.8%
COc1ccc(C(=O)Oc2cccnc2)cc1 -4.3%
Cc1ccc(C)c2c1[nH]c1ccccc12 1.5%
CC(C)Cc1cc(C(=O)N2N=C(C(F)F)CC2(O)C(F)F)c2ccccc2n1 (stereo not drawn) 1.5%
COc1cc2cc(C(c3nnnn3C3CCCC3)N3CCCCCC3)c(=O)[nH]c2cc1OC (stereo not drawn) -5%
COCCN1C(=O)c2ccccc2C(C(=O)NCCN(C)C)C1c1ccc(F)cc1 (stereo not drawn) -4.9%
CCCCn1c(=O)n(CC(=O)Nc2ccc(C)c(Cl)c2)c(=O)c2c1ncn2Cc1ccco1 -21.2%
CCOc1ccc(CC(C(=O)NN)C(=O)NN)cc1CN(C)C 2.3%
COc1ccc(Br)cc1CNC(=O)C1CCCN(S(C)(=O)=O)C1 (stereo not drawn) -2%
OC(COc1ccc2c(c1)OCO2)CN1CCc2ccccc2C1 (stereo not drawn) 1.3%
COCCNC(=O)C(c1ccc(C)o1)N(Cc1ccco1)C(=O)c1snc(C(N)=O)c1N (stereo not drawn) 5.3%
CC1=CN2C(=NC(=O)CC2(C)C(=O)N(CC(=O)NC2CCCC2)c2ccccc2C)C=C1 (stereo not drawn) -1.4%
CC(=O)OCCn1c(Br)nc2c1c(=O)[nH]c(=O)n2C 4.4%
Cc1nc2c(C(=O)N3CCCCC3)cnn2c(C)c1Cc1ccccc1F 2.6%
COC(=O)[C@H](Cc1ccccc1)NC(=O)N1CCC(C)CC1 -1.3%
CN1CCN(S(=O)(=O)c2ccc(N3CCN(S(=O)(=O)/C=C/c4ccccc4)CC3)nc2)CC1 -5.3%
Cn1cnnc1SCCC(=O)Nc1ccc(Cl)cc1 4.9%
CC1CCCCC1NC(=O)Cn1ncc2ccccc21 (stereo not drawn) -0.3%
CCC(Sc1nc2n[nH]c(C)c2c(=N)n1-c1cccc(Cl)c1C)C(=O)N(CC)CC (stereo not drawn) -7.7%
Cc1ccc(-c2noc(C3CCCN(C(=O)c4ccccc4)C3)n2)o1 (stereo not drawn) 1.4%
CCc1ccc2nc(NC3=NCN(CCOC)CN3)nc(C)c2c1 0.7%
Cc1ccc(N2CN=C(c3ccccc3)NC2=S)cc1 -3.8%
CCOC(=O)c1ccc(NC(=O)CSc2nc(C)cc(=O)[nH]2)cc1 -2.1%
O=C(NC1CCCCCCC1)c1ccco1 -2.6%
Cc1c(/C=C/C(=O)c2cccs2)cnn1C 0.7%
CCOc1cccc(C(=O)Nc2ccc(N(CC)CC)cc2)c1 -1.7%
O=C1c2ccsc2SCCN1Cc1ccc(Cl)cc1 3.5%
Nc1ccccc1SCc1cn2cccnc2n1 -0.9%
CC(C)[C@H](NC(=O)OC(C)(C)C)c1nnc(SCc2cccc(F)c2)o1 6.2%
CC(C)(C)c1ccc(-c2nnc(SCCN3C(=O)c4ccccc4C3=O)o2)cc1 -4.1%
CCCn1nnc(NC(=O)c2ccccc2Br)n1 -4.1%
Cc1ccc2nc(NC(=O)c3cccs3)sc2c1 1.4%
Cc1ccccc1-n1c(=O)cc(N2CCN(C(=O)c3ccco3)CC2)[nH]c1=O -0.4%
COc1ccc2[nH]cc(C(=O)CN3CCN(C(=O)c4ccco4)CC3)c2c1 -1.6%
COc1ccc(C2C(C(=O)NC(C)C)c3ccccc3C(=O)N2C)cc1OC (stereo not drawn) -8.3%
COc1ccc(C(=O)CN2C(=O)c3ccccc3C2=O)c(OC)c1C -1.2%
O=C(CC12CC3CC(CC(C3)C1)C2)NCO -2.2%
CCCCOCC(O)Cn1c(C)nc2ccccc21 (stereo not drawn) -2.3%
CN=C1SC(CC(=O)Nc2cccc(Cl)c2Cl)C(=O)N1C (stereo not drawn) 0%
COc1nc(OC)nc(N2CCCCCC2)n1 7.4%
c1cncc(-c2nc3cc(Cc4ccc5oc(-c6cccnc6)nc5c4)ccc3o2)c1 -0.1%
COCCCn1c(SCC(=O)Nc2ccc3c(c2)OCCO3)nnc1-c1ccoc1C -9.3%
Cn1cccc1Cc1nnc(SCC(=O)NCc2ccccc2)n1-c1ccc(F)cc1 1.3%
CC(C)CC(=O)Nc1ccc(-c2cn3ccsc3n2)cc1 3%
